The target in this experiment is T1, UniProt Q8TD55|Q8TD55-2.
T1 sequence (whole entry): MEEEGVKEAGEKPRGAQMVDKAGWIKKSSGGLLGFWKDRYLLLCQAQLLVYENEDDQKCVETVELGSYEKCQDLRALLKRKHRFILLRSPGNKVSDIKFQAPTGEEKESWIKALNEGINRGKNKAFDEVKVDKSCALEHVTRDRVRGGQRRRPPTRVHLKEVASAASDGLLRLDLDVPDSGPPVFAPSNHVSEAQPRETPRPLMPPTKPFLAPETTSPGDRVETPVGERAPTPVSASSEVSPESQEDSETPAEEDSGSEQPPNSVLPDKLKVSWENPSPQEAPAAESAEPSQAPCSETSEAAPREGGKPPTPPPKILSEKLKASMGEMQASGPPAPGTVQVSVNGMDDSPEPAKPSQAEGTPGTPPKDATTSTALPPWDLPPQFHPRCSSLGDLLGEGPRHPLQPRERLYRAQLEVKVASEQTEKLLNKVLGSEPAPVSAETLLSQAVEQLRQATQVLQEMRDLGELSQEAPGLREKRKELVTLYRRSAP
Description: NP40-soluble protein abundance relative to vehicle (solubility fold change) (ratio); higher = more soluble protein in presence of GTP. As to the method:
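Solubility proteome profiling in Jurkat crude lysate. Lysate was treated with Mg-GTP (0.1-10 mM) for 10 min at room temperature and 3 min at 37 °C, then solubilised with 0.8% NP40 and benzonase, followed by ultracentrifugation. Proteins were quantified by TMT10 LC-MS/MS; the value is the NP40-soluble abundance relative to the NP40-processed vehicle, from 3 independent experiments.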

± gives the standard deviation of the averaged measurements. About 5,400 targets were measured; listed, in parts, are those with the largest changes and a random draw of the rest.

Regarding `Nc1nc2c(ncn2[C@@H]2O[C@H](COP(=O)(O)OP(=O)(O)OP(=O)(O)O)[C@@H](O)[C@H]2O)c(=O)[nH]1` [guanosine triphosphate], the NP40-soluble protein abundance worked out at 1.07 ± 0.12 (concentration: 0.1mM); 0.933 ± 0.0094 (concentration: 0.5mM); 1.12 ± 0.072 (concentration: 1mM); 0.933 ± 0.018 (concentration: 2mM); 0.96 ± 0.072 (concentration: 4mM); 0.918 ± 0.046 (concentration: 6mM). For the same molecule, the NP40-soluble protein abundance runs as follows: (concentration: 8mM) 0.943 ± 0.13; (concentration: 10mM) 1.03 ± 0.097.

These data come from the supplement of paper PMC6411743.
